Here are results for 16 targets from the supplement of paper PMC10849652.

Targets with a hit are over-represented here; the source holds about 7,900 in all. About 0.6% of all pairs of compound and target were hits. Unmarked numbers belong to inactive results.

Holding throughout (experiment): log2 fold change, soluble protein after heating vs DMSO (PISA); higher = thermal stabilisation; K562 cells, 10 uM, 30 min; active = over 0.2 and 3.5 SD of the protein, either way, in both replicates (recomputed)
Compound in test [1]: COC1=CC=C(C=C1)CN2C=CC3=C2C=C(C=C3)C(=O)NO
The essentials:
(§1)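 For each measurement, 10 μM compound was applied for 30 min to K562 cells at 2×10^6 cells/mL. Aliquots were heated for 3 min across 48°C-58°C, pooled, and extracted in PBS with 0.5% NP-40 at 4°C; the supernatant after 21,000xg for 90 min was soluble protein. This was quantified by TMTpro 16plex LC-MS/MS with channel sums equalised, and thermal stability was reported relative to control samples from duplicates, on a log2 fold-change scale.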

Compound in test [2]: CON(C)C(=O)N1N=C(c2cc(F)ccc2F)S[C@@]1(CCCN)c1ccccc1 [filanesib]
The essentials: as §1

Compound in test [3]: CO[C@H]1C[C@@H]2CC[C@@H](C)[C@@](O)(O2)C(=O)C(=O)N2CCCC[C@H]2C(=O)O[C@H]([C@H](C)C[C@@H]2CC[C@H](n3cnnn3)[C@H](OC)C2)CC(=O)[C@H](C)/C=C(\C)[C@@H](O)[C@@H](OC)C(=O)[C@H](C)C[C@H](C)/C=C/C=C/C=C/1C [zotarolimus]
The essentials:
as §1

Compound in test [4]: COc1cc(Nc2ncc3c(n2)-c2ccc(Cl)cc2C(c2c(F)cccc2OC)=NC3)ccc1C(=O)O [alisertib]
An outline of the steps:
as §1

Compound in test [5]: COc1cc2nc(-c3cc(F)ccc3O)nc(N[C@@H]3CNC[C@H]3C(C)(C)O)c2cc1OC
An outline of the steps: as §1

Compound in test [6]: COc1cc2ncnc(Nc3ccc(F)c(Cl)c3)c2cc1OCCCN1CCOCC1 [gefitinib]
An outline of the steps: as §1

Compound in test [7]: COc1cccc2cc(-c3nc([C@H]4CC[C@H](C(=O)O)CC4)n4ncnc(N)c34)[nH]c12
The essentials:
as §1

Compound in test [8]: CS(=O)(=O)CCNCc1ccc(-c2ccc3ncnc(Nc4ccc(OCc5cccc(F)c5)c(Cl)c4)c3c2)o1 [lapatinib]
The essentials:
as §1

Compound in test [9]: COc1cc(C(=O)O)ccc1NC(=O)[C@@H]1N[C@@H](CC(C)(C)C)[C@](C#N)(c2ccc(Cl)cc2F)[C@H]1c1cccc(Cl)c1F [idasanutlin]
The essentials:
as §1

Compound in test [10]: CS(=O)(=O)N1CCN(Cc2cc3nc(-c4cccc5[nH]ncc45)nc(N4CCOCC4)c3s2)CC1 [pictilisib]
An outline of the steps:
as §1

UniProt Q7Z4R8, sequence (Q7Z4R8 whole entry, looked up): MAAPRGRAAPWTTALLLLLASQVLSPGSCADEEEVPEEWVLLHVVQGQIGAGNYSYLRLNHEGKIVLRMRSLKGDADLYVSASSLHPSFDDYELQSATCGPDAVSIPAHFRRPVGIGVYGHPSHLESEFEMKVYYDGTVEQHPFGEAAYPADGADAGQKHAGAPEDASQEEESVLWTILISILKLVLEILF
UniProt Q14790, sequence (Q14790 whole entry, looked up): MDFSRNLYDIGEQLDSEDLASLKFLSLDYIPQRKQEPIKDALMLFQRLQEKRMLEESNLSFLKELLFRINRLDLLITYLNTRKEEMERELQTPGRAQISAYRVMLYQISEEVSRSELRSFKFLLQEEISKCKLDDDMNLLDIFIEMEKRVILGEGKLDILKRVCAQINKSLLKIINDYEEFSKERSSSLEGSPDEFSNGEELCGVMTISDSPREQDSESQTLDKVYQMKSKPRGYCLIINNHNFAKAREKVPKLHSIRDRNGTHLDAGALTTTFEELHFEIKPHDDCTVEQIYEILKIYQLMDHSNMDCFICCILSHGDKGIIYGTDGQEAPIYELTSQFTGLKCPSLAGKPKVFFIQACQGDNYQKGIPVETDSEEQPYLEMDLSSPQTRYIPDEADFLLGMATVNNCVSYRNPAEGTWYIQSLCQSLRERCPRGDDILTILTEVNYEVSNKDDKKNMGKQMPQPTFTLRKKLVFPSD
UniProt Q13555, sequence (Q13555 whole entry, looked up): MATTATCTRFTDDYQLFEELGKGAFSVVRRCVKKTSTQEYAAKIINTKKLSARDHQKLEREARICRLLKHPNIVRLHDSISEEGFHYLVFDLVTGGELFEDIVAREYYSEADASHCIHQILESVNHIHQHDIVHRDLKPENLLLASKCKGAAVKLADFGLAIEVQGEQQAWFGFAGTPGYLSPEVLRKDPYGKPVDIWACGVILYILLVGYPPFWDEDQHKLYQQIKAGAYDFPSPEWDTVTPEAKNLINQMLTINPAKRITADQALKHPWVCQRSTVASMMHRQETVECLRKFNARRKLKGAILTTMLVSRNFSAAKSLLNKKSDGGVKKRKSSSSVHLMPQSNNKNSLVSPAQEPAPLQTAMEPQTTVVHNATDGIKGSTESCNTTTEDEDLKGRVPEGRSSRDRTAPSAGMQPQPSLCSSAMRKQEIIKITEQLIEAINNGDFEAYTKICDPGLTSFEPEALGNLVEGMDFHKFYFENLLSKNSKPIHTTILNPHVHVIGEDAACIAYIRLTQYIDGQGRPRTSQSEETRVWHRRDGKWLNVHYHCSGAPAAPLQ
UniProt Q00537, sequence (Q00537 whole entry, looked up): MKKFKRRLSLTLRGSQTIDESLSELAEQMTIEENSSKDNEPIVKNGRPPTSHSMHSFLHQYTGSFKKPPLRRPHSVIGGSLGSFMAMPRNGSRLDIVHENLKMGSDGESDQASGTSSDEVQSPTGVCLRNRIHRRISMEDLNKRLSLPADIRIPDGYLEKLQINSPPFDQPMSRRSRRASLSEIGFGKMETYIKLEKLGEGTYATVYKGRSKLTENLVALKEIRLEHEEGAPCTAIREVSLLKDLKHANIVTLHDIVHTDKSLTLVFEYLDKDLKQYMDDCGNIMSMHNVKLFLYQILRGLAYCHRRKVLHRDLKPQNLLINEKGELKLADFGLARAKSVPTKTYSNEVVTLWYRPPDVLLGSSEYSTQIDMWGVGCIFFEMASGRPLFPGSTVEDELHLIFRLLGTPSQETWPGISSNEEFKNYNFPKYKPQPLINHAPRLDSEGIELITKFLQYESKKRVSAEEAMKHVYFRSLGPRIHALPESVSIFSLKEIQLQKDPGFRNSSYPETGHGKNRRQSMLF
UniProt P00915, sequence (P00915 whole entry, looked up): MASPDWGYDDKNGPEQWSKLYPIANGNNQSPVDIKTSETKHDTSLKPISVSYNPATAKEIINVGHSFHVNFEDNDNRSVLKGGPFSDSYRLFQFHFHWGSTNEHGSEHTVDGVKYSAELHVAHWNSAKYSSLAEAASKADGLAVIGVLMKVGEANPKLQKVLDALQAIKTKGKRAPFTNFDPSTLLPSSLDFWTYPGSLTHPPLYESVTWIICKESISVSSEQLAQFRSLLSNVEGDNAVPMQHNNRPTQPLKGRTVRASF
UniProt Q14746, sequence (Q14746 whole entry, looked up): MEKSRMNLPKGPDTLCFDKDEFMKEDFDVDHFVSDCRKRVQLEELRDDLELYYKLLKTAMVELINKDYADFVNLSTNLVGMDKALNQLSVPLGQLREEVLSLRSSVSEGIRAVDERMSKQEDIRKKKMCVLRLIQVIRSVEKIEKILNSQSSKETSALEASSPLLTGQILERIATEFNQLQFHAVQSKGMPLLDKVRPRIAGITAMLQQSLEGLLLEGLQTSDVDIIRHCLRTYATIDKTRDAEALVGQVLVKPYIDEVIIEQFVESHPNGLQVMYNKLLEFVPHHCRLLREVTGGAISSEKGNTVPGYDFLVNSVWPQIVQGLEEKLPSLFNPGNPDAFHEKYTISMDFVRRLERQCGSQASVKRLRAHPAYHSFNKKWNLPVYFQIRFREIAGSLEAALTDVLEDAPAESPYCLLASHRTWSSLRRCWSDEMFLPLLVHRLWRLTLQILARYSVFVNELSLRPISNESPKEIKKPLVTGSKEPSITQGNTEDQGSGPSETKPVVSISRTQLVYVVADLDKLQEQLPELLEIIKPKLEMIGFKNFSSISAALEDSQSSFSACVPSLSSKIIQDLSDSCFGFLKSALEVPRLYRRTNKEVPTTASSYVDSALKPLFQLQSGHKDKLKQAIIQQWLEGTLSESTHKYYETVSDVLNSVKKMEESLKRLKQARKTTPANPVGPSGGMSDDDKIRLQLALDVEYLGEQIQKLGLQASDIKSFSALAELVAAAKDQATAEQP
UniProt Q2TAC2, sequence (Q2TAC2 whole entry, looked up): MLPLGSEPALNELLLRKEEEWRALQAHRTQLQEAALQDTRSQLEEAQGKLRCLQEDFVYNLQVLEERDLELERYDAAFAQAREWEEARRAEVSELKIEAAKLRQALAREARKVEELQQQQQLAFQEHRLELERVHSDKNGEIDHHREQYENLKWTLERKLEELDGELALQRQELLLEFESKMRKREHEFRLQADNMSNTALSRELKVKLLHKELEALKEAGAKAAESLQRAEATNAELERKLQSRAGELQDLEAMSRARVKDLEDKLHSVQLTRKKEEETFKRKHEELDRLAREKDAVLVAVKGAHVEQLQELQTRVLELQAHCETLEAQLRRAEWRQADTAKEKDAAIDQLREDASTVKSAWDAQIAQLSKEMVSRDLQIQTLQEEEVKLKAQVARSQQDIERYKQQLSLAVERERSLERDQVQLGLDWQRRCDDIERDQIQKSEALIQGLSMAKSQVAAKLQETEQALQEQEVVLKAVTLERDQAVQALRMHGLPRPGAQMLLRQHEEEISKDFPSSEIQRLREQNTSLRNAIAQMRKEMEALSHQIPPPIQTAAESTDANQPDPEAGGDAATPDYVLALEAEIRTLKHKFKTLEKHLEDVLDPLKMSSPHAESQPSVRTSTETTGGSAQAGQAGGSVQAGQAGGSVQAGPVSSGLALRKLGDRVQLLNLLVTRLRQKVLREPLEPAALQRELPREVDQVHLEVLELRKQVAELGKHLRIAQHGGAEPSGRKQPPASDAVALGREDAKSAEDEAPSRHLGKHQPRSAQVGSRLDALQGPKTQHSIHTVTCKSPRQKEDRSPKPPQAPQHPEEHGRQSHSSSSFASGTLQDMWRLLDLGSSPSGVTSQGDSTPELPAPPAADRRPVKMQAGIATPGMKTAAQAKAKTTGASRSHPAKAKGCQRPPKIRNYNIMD
UniProt P51636, sequence (P51636 whole entry, looked up): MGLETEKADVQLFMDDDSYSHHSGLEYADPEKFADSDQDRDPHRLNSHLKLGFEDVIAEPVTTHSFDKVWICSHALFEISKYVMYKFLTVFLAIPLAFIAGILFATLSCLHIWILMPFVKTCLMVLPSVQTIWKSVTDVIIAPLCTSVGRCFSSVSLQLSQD
UniProt P33240, sequence (P33240 whole entry, looked up): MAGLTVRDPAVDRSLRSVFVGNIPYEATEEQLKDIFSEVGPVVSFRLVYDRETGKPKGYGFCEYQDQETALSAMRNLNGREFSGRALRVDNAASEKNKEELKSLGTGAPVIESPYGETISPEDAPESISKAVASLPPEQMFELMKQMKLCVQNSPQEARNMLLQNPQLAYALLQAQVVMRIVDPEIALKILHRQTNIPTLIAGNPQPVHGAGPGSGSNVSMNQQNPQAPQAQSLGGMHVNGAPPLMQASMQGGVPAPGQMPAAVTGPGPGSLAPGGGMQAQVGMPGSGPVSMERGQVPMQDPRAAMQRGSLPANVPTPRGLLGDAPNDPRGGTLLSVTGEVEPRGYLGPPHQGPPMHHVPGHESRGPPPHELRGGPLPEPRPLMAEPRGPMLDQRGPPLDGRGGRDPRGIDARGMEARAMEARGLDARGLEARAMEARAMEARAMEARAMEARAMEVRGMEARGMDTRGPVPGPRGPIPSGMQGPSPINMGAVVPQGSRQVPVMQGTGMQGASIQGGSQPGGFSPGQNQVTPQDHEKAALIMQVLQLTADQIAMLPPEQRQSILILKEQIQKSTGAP
UniProt Q14061, sequence (Q14061 whole entry, looked up): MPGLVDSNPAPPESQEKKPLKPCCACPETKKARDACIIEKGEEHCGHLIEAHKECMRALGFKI
UniProt P49336, sequence (P49336 whole entry, looked up): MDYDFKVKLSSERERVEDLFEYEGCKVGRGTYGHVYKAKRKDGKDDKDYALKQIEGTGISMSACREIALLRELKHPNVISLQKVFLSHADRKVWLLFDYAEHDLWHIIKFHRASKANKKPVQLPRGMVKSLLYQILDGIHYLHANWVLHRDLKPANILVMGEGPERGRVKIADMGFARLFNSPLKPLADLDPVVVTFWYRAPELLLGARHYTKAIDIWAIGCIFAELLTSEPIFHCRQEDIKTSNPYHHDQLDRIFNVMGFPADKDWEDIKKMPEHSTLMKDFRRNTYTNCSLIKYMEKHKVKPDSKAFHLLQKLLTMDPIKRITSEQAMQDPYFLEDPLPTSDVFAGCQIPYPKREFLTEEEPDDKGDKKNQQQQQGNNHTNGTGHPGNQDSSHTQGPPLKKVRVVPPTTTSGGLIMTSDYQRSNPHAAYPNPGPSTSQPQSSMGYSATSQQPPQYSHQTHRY

Regarding CCDC57 (UniProt Q2TAC2), the log2 fold change in test [1] is 0.006; in [2], 0.01; in test [3], -0.081; in test [4], 0.013; in test [5], -0.008; in test [6], 0.009. Further, the log2 fold change in test [7] is 0.063; in [8], 0.07.

Consider COX17 (UniProt Q14061), for which the log2 fold change in [1] was 0.183; in test [2], -0.059; in test [3] it was 0.034; in test [9] it was 0.059; in [4], -0.112; in [6], -0.055. Further, the log2 fold change in test [7] was 0.02; in test [10], 0.092.

For CASP8 isoform 9 (UniProt Q14790), the log2 fold change is -0.087 in test [1]; -0.017 in [2]; -0.086 in test [9]; -0.107 in [4]; 0.023 in test [5]; -0.153 in test [6]. Also, the results for the log2 fold change in test [7], in [8] and in test [10] were 0.044, -0.028 and 0.127, respectively.

CSTF2 (UniProt P33240): the log2 fold change is -0.052 in test [1]; 0.005 in [2]; -0.009 in test [3]; 0.013 in test [9]; -0.016 in test [4]; -0.005 in test [5]. Besides, the log2 fold change was -0.07 in test [6], 0.023 in test [7], 0.021 in test [8] and 0.069 in test [10].

Take CA1 (UniProt P00915): the log2 fold change was -0.022 in test [1]; -0.002 in [2]; -0.006 in test [3]; -0.044 in test [9]; -0.032 in [4]; -0.026 in test [5]. Also, the log2 fold change was 0.022 in [6], 0.018 in test [7], -0.045 in test [8] and 0.072 in test [10].

Take CDK8 (UniProt P49336): the log2 fold change in test [1] was 0.03; in test [2], 0.008; in [3], -0.044; in test [9], -0.136; in test [4], -0.137; in test [5], -0.105. Further, the log2 fold change in test [7] was -0.005; in test [8], -0.047; in test [10] it was 0.038.

Take COX7C (UniProt P15954): the log2 fold change was 0.12 in [1]; 0.009 in test [2]; 0.114 in test [9]; -0.016 in test [4]; -0.069 in test [5]; 0.059 in [6]. Also, the figures for the log2 fold change in test [7], in [8] and in test [10] were -0.053, 0.008 and -0.288, respectively.

Regarding C6orf120 (UniProt Q7Z4R8), the log2 fold change in [1] was 0.003; in [2], -0.053; in test [5], -0.135; in [6], -0.008; in test [8] it was -0.114.

Take COG2 (UniProt Q14746): the log2 fold change was -0.006 in test [1]; 0.25 in [2]; -0.048 in test [3]; -0.053 in [9]; 0.58 in test [4]; -0.187 in [6]. Also, the log2 fold change in test [7] was 0.631 (active).

Regarding CFAP36 isoform 2 (UniProt Q96G28), the log2 fold change in test [1] was 0.12; in test [2], 0.055; in test [3], 0.162; in [9], -0.02; in test [4] it was -0.049; in test [5], 0.001. Further, the values for the log2 fold change in test [7], in test [8] and in test [10] were 0.019, 0.082 and 0.241, respectively.

For CDK17 isoform 2 (UniProt Q00537), the log2 fold change in [1] is -0.031; in test [2], -0.024; in test [3], -0.208; in [9], 0.03; in test [4] it was 0.508; in [5], 0.051. The log2 fold change in [7] is 0.103; in test [8] it was 0.049; in test [10] it was 0.158.

Regarding CHERP (UniProt Q8IWX8), the log2 fold change is 0.04 in test [1]; 0.266 in test [2]; 0.051 in [3]; 0.063 in test [9]; 0.002 in test [4]; -0.227 in test [5]. The log2 fold change in test [6] is -0.02; in test [7] it was 0.002; in [8] it was -0.023; in [10], 0.038.

Turning to CEP128 (UniProt Q6ZU80), the log2 fold change is -0.269 in test [1]; 0.031 in test [2]; -0.101 in test [3]; -0.103 in [9]; 0.677 (active) in [4]; 0.076 in test [5]. The log2 fold change is -0.381 in test [7] and -0.198 in [8].

For CAMK2G isoform 6 (UniProt Q13555), the log2 fold change in test [1] is -0.018; in test [2], 0.269; in [3], 0.039; in [9], -0.101; in test [4], -0.173; in [5], -0.032. Further, the log2 fold change in test [6] is -0.006; in [7], -0.204; in test [8], 0.12; in test [10], 0.141.

Take CAV2 (UniProt P51636): the log2 fold change in test [1] was -0.046; in test [2], 0.131; in test [9], 0; in [4] it was -0.083; in test [5], -0.011; in [6], 0.137. Further, the log2 fold change in test [7] is 0.026; in test [8], -0.018; in test [10], 0.031.

Regarding CPSF7 isoform 3 (UniProt Q8N684), the log2 fold change in test [1] is 0.018; in test [2], 0.018; in test [3], 0.033; in test [9], -0.003; in test [4], -0.074; in test [5], 0.065. For the same target, the log2 fold change was 0.029 in test [6], -0.016 in test [7], 0.013 in test [8] and 0.12 in [10].
